According to PubChem BioAssay (Tox21):
Values joined by “and” are separate entries in the source; they are usually repeats but may differ in a detail not shown here. Equal entries are not always repeated. Results filed as inconclusive are left out. Unmarked numbers belong to inactive results. Active and inactive are the calls of the source. Calls come from the whole dose curve; as a rule, active = well fitted curve in the direction sought with a large enough effect in the repeat runs; inconclusive = weak or mixed curves; inactive = no such curve, though single readings can be large; an effect the other way counts as inactive or inconclusive.

Target: Luciferin 4-monooxygenase (Photinus pyralis) (UniProt P08659)
Experiment: qHTS assay to identify small molecule inhibitors of firefly luciferase (AID 1224835); note: nearly all actives have a fitted effect of over 25% in size
Details: purified P. pyralis luciferase, luminescence inhibition; series mostly up to 115 µM; activity change, negative = inhibition: at the top concentration
Method in brief: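 Biochemical qHTS: compounds run as interplate titrations against purified firefly enzyme, with D-luciferin and ATP each at its KM concentration. Light output recorded by CCD imaging.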
% is set by controls: 0 for no effect and ±100 for the full control effect; potency is the fitted concentration of half-maximal effect.

Sequence of Luciferin 4-monooxygenase (Photinus pyralis) (P08659 whole entry, looked up): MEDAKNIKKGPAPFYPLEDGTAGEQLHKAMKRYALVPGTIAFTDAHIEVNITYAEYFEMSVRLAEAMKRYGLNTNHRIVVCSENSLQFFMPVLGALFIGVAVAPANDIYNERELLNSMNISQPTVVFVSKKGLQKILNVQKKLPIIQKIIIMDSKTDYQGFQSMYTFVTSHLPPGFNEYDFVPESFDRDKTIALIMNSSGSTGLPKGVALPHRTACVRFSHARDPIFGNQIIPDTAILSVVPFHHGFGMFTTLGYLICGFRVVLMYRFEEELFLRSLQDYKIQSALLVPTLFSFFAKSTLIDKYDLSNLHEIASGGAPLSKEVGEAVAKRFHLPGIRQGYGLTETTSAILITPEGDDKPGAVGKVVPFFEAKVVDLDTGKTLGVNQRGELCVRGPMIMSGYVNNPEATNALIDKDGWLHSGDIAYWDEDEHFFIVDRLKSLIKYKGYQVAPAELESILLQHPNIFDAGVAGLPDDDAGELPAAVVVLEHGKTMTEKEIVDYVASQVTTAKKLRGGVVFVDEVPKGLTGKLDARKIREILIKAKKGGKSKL

SMILES | activity change, negative = inhibition | Potency
OCCN(CCO)c1nc(N2CCCCC2)c2nc(N(CCO)CCO)nc(N3CCCCC3)c2n1 | -1.5% [at 52.9 µM] | 
CC(C)c1ccc2c(c1)CC[C@H]1[C@](C)(CN)CCC[C@]21C | -3.11% | 
CCOc1ccc2nc3cc(N)ccc3c(N)c2c1 | -14.9% [at 52.9 µM] | 
COc1c(C)c2c(c(O)c1C/C=C(\C)CCC(=O)O)C(=O)OC2 | -1.85% [at 52.9 µM] | 
CCCC(=O)OC[C@@H](OC(=O)CCC)[C@@H](OC(=O)CCC)[C@H](Cn1c2nc(=O)[nH]c(=O)c-2nc2cc(C)c(C)cc21)OC(=O)CCC | -0.302% [at 52.9 µM] | 
CCCCCCCCCCCC(=O)NCCCN(C)C | 0.103% | 
CSc1ccc2c(c1)C(N1CCN(C)CC1)Cc1ccccc1S2 (stereo unspecified) | 1.52% [at 52.9 µM] | 
Nc1nc2ccccc2n1Cc1ccc(F)cc1 | 0.818% [at 52.9 µM] | 
CCCCN1C(=O)[C@@H]([C@H](O)C2CCCCC2)NC(=O)C12CCN(Cc1ccc(Oc3ccc(C(=O)O)cc3)cc1)CC2 | 7.38% | 
CCC(CN)=C(c1ccccc1)c1ccccc1 | 3.47% [at 52.9 µM] | 
Nc1ccc2c3c(cccc13)-c1ccccc1-2 |  | 22.7 µM (active)
O=C(OCC1CO1)C1CCCCC1C(=O)OCC1CO1 (stereo unspecified) | 1.91% | 
CCN(C(=O)N(CC)c1ccccc1)c1ccccc1 | 0.896% | 
Cc1ccc(-n2nc(C(C)(C)C)cc2NC(=O)Nc2ccc(OCCN3CCOCC3)c3ccccc23)cc1 | -10.8% [at 52.9 µM] | 
Nc1c2ccccc2nc2ccccc12 |  | inactive
CCCCCCCCS(=O)C(C)Cc1ccc2c(c1)OCO2 (stereo unspecified) | -8.81% | 
c1cc(C(c2ccc(OCC3CO3)cc2)c2ccc(OCC3CO3)cc2)ccc1OCC1CO1 (stereo unspecified) | -5.94% | 
CC[C@@]1(O)C(=O)OCc2c1cc1n(c2=O)Cc2cc3c(CN(C)C)c(O)ccc3nc2-1 | -2.64% [at 52.9 µM] | 
Nc1ccc2cc(S(=O)(=O)O)cc(O)c2c1N=Nc1ccccc1C(F)(F)F |  | 63.3 µM (active)
CNCc1cc(F)ccc1Oc1ccc(Cl)c(Cl)c1 | 4.64% | 
CC[C@@]1(O)C(=O)OCc2c1cc1n(c2=O)Cc2c-1nc1ccccc1c2/C=N/OC(C)(C)C | -7.23% [at 52.9 µM] | 
C[C@H]1[C@H]2CC[C@H]3[C@@H]4CC=C5C[C@@H](N(C)C)CC[C@]5(C)[C@H]4CC[C@]23CN1C | 0.398% [at 52.9 µM] | 
CCCCN(CCCC)c1ccc(C(=O)c2ccccc2C(=O)O)c(O)c1 | 2.46% | 
CCCCCCOC(=O)c1ccc(O)cc1 |  | 31.8 µM (active) and 28.3 µM (active)
Cc1cc(O)c2ccccc2c1O | 1.82% [at 52.9 µM] | 
O=C1CCCc2c1cc1ccc3cccc4ccc2c1c34 |  | 11.4 µM (active)
O=C(Nc1cccc(C(F)(F)F)c1)c1cc(Br)cc(Br)c1O |  | 3.99 µM (active)
COc1ccc(-c2ccc3cc(C(=O)O)ccc3c2)cc1C12CC3CC(CC(C3)C1)C2 | -0.519% [at 52.9 µM] | 
OCCCCCCCCCCCCBr | -2.5% | 
CCOC(=O)c1nc(C(Cl)(Cl)Cl)n(-c2ccc(Cl)cc2Cl)n1 | -1.17% | 

Test system: not listed separately
Experiment: qHTS assay to identify small molecule agonists of the constitutive androstane receptor (CAR) signaling pathway - cell viability counter screen (AID 1224836); note: nearly all actives have a fitted effect of over 45% in size
Details: HepG2-CYP2B6-hCAR viability, CellTiter-Fluor, 23 h, PK11195 added to every well; series mostly up to 92.4 µM; viability change, negative = cytotoxic: at the top concentration
Method in brief: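 Using CellTiter-Fluor, viability of HepG2 cells harbouring hCAR and CYP2B6-2.2kb was measured following 23 h incubation with a 15-concentration compound series plus PK11195 (0.75 uM final).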

SMILES | viability change, negative = cytotoxic | Potency
CSc1ccc(/C=C2/C(C)=C(CC(=O)O)c3cc(F)ccc32)cc1 | -0.798% [at 42.5 µM] | 
CCOc1ccc2nc3cc(N)ccc3c(N)c2c1 | 7.64% [at 42.5 µM] | 
COc1c(C)c2c(c(O)c1C/C=C(\C)CCC(=O)O)C(=O)OC2 | -18.5% [at 42.5 µM] | 
CCCCCCCCCCCC(=O)NCCCN(C)C |  | 61.1 µM (active)
CSc1ccc2c(c1)C(N1CCN(C)CC1)Cc1ccccc1S2 (stereo unspecified) | -21.3% [at 42.5 µM] | 
COc1cccc(N)c1 | 6.36% | 
CCCCN1C(=O)[C@@H]([C@H](O)C2CCCCC2)NC(=O)C12CCN(Cc1ccc(Oc3ccc(C(=O)O)cc3)cc1)CC2 | -30.5% | 
CCN(C(=O)N(CC)c1ccccc1)c1ccccc1 | -4.84% | 
Cc1ccc(-n2nc(C(C)(C)C)cc2NC(=O)Nc2ccc(OCCN3CCOCC3)c3ccccc23)cc1 | 5.3% [at 42.5 µM] | 
c1cc(C(c2ccc(OCC3CO3)cc2)c2ccc(OCC3CO3)cc2)ccc1OCC1CO1 (stereo unspecified) | -19.2% | 
Nc1cc(C(F)(F)F)ccc1S | 8.65% [at 42.5 µM] | 
CCCCN(CCCC)c1ccc(C(=O)c2ccccc2C(=O)O)c(O)c1 | -10.8% | 
Cc1cc(O)c2ccccc2c1O | -3.64% [at 42.5 µM] | 
O=C1CCCc2c1cc1ccc3cccc4ccc2c1c34 | -21.7% | 
COc1ccc(-c2ccc3cc(C(=O)O)ccc3c2)cc1C12CC3CC(CC(C3)C1)C2 | -22.5% [at 42.5 µM] | 
OCCCCCCCCCCCCBr | 0.697% | 

Test system: not listed separately
Experiment: qHTS assay to identify small molecule antagonists of the constitutive androstane receptor (CAR) signaling pathway - cell viability counter screen (AID 1224837); note: nearly all actives have a fitted effect of over 45% in size
Details: HepG2-CYP2B6-hCAR viability, CellTiter-Fluor, 23 h, co-treated with 50 nM CITCO; series mostly up to 92.4 µM; activity change, negative = cytotoxicity: at the top concentration
Method in brief: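 HepG2 cells stably expressing hCAR and a CYP2B6-2.2kb reporter were plated and pre-incubated 4 hr at 37 C/5% CO2, then given compounds at 15 concentrations plus 50 nM CITCO (final). After 23 hr, viability was read by CellTiter-Fluor fluorescence.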

SMILES | activity change, negative = cytotoxicity | Potency
CSc1ccc(/C=C2/C(C)=C(CC(=O)O)c3cc(F)ccc32)cc1 | -7.78% [at 42.5 µM] | 
CC(C)c1ccc2c(c1)CC[C@H]1[C@](C)(CN)CCC[C@]21C |  | 68.6 µM (active)
CCOc1ccc2nc3cc(N)ccc3c(N)c2c1 | 4.44% [at 42.5 µM] | 
COc1c(C)c2c(c(O)c1C/C=C(\C)CCC(=O)O)C(=O)OC2 | -22.2% [at 42.5 µM] | 
COc1cccc(N)c1 | 0.182% | 
CCC(CN)=C(c1ccccc1)c1ccccc1 | 2.43% [at 42.5 µM] | 
CCN(C(=O)N(CC)c1ccccc1)c1ccccc1 | 0.526% | 
Cc1ccc(-n2nc(C(C)(C)C)cc2NC(=O)Nc2ccc(OCCN3CCOCC3)c3ccccc23)cc1 | -0.717% [at 42.5 µM] | 
Nc1c2ccccc2nc2ccccc12 | -4.74% [at 42.5 µM] | 
CCCCCCCCS(=O)C(C)Cc1ccc2c(c1)OCO2 (stereo unspecified) | -0.729% | 
c1cc(C(c2ccc(OCC3CO3)cc2)c2ccc(OCC3CO3)cc2)ccc1OCC1CO1 (stereo unspecified) | -14% | 
CNCc1cc(F)ccc1Oc1ccc(Cl)c(Cl)c1 |  | 61.1 µM (active)
OCc1c[nH]c2ccccc12 | -10.7% | 
Nc1cc(C(F)(F)F)ccc1S | -12.8% [at 42.5 µM] | 
C[C@H]1[C@H]2CC[C@H]3[C@@H]4CC=C5C[C@@H](N(C)C)CC[C@]5(C)[C@H]4CC[C@]23CN1C | -14.9% [at 42.5 µM] | 
CCCCCCCCOC(=O)c1ccc(O)cc1 |  | inactive
CCCCN(CCCC)c1ccc(C(=O)c2ccccc2C(=O)O)c(O)c1 | -5.36% | 
CCCCCCOC(=O)c1ccc(O)cc1 |  | inactive
COc1ccc(-c2ccc3cc(C(=O)O)ccc3c2)cc1C12CC3CC(CC(C3)C1)C2 | -21.8% [at 42.5 µM] | 
OCCCCCCCCCCCCBr | -10.8% | 
